Bioassay records deposited in PubChem by National Center for Advancing Translational Sciences (NCATS).
A selection: hits, their analogues and other compounds. The true share with any hit is near 19%.
HT1080NT lethal – kills 2HG-producing HT-1080-NT fibrosarcoma cells | Potency, µM (titrated, usually from 46.1 µM), for the others: at the highest dose activity, negative = less viability, most hits filed as cytotoxic | AID 686970 | HT-1080-NT fibrosarcoma viability, CellTiter-Glo ATP luminescence, 48 h | actives 1.6% (n = 360,000);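 also: NT is the 2HG producing partner of a matched IDH1 knockdown line; potency is read from the fitted curve at half-maximal effect; 0% = DMSO-treated cells and -100% = media-only wells without cells; nearly all actives have a fitted effect of over 55% in size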
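HT-1080-NT fibrosarcoma cells (2HG-overproducing), 750 cells/well in RPMI with 5% FBS, dosed after 2 h and incubated 48 h at 37C. CellTiter-Glo luminescence normalized to DMSO and no-cell wells; concentration-response curves fitted and classed.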
DT40 TDP1 no CPT – qHTS for Inhibitors of human tyrosyl-DNA phosphodiesterase 1 (TDP1): qHTS in cells in absence of CPT | DT40 Tdp1-/- hTDP1 cells, no CPT, ATP luminescence, 48 h | Potency, µM (highest dose often 46.2 µM), without a hit: at the top dose activity change, negative = growth inhibition, hits mostly inhibitors | actives 15% (n = 420,000); also: potency is read from the fitted curve at half-maximal effect; nearly all actives have a fitted effect of over 55% in size
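Stably hTDP1-transfected Tdp1-null chicken DT40 cells were treated with library compounds minus camptothecin and grown for at least 48 hr at 37 °C, after which cellular ATP was quantified by luminescence.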
DT40 TDP1 CPT – growth inhibition of DT40 Tdp1-/-;hTDP1 cells with camptothecin (screen for TDP1 inhibitors) | actives 12% (n = 420,000) | AID 686979 | chicken DT40 Tdp1-/-;hTDP1 cells + 20 nM CPT, ATP luminescence, 48 h | Potency, µM (titrated, usually from 46.2 µM), for inactives: at the highest dose activity change, negative = growth inhibition, most hits filed as inhibitors; also: potency is read from the fitted curve at half-maximal effect; nearly all actives have a fitted effect of over 55% in size
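Chicken DT40 Tdp1-/- cells stably complemented with human TDP1 were seeded at 400 cells/well in medium containing 20 nM camptothecin, exposed to pin-transferred compounds, and grown at 37 °C for at least 48 hr. Viability was read as ATP luminescence.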
HT1080 IDH1KD tx – toxicity to HT-1080 IDH1 knockdown cells (counter line); Potency, µM (doses to about 46.1 µM), inactives show at the top dose activity, negative = toxicity, most hits filed as cytotoxic; actives 2% (n = 360,000); HT-1080 IDH1 knockdown viability, ATP luminescence, 48 h;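 also: potency is read from the fitted curve at half-maximal effect; 0% = DMSO wells and -100% = cell-free medium wells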
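Luminescent ATP read-out (CellTiter-Glo, 10 min at room temperature) after 48 h compound exposure at 37 °C gave viability of IDH1-knockdown HT-1080 cells. Activity was normalised to DMSO and cell-free wells, then fitted as concentration-response curves.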
IL1B secr inh – blocks inflammasome-driven IL-1 beta release | THP-1 LPS/ATP IL-1B secretion, AlphaLISA, 16 h; active compounds read low | activity change, % at 57.5 µM | actives 4.7% (n = 360,000) | AID 743279; in the data active = activity change below about -50%; inconclusive = mostly about -30% to -49%
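THP-1 cells pretreated 1 hr with compounds (up to 57.5 uM final), then stimulated with LPS (250 ng/mL final) plus ATP (1.25 mM final); secreted IL-1B measured by AlphaLISA after 16 hr, decreased signal indicating inhibition.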
Numbers without * were called inactive; ? = inconclusive; nt = not tested or not shown. Unless noted, calls follow the shape of the dose curve; as a rule, active = well fitted curve in the direction sought with a large enough effect; inconclusive = small, poorly fitted or top-dose-only effect, or another doubt; inactive = no such curve, though single readings can be large; an effect the other way counts as inactive or inconclusive. Unless noted, % is scaled to controls: 0 for no effect and ±100 for the full control effect.

SMILES	HT1080NT lethal	DT40 TDP1 no CPT	DT40 TDP1 CPT	HT1080 IDH1KD tx	IL1B secr inh
CN(C)C(=O)C#Cc1ccccc1	16%	-18%	2%	25%	-10
CCc1ccccc1NC(=O)CCc1nc(-c2ccc(C)cc2)no1	-13%	-10%	-20%	-14%	-7
Cc1ccc(NC(=O)C(=O)NCC(c2cccnc2)N2CCN(Cc3ccccc3)CC2)cc1Cl (stereo not given)	nt	7.3µM*	10µM*	nt	nt
O=C(O)c1cccc(S(=O)(=O)Nc2ccc(Oc3ccccc3)cc2)c1	4%	0%	-20%	29%	18
O=C(Nc1ccc(Cl)c(Cl)c1)Nc1ccccc1O	4%	?	?	4%	-21
CC(C)(C)[C@@H]1COC(=O)[C@H](Cc2ccc(F)cc2)CC/C=C\C[C@H](CC(=O)N(CCO)Cc2ccccc2)C(=O)N1	?	9.2µM*	9.2µM*	?	?
CCOC(=O)C1C(=O)OC(C)(C)C1C(CC)C(=O)c1c(C)cc(C)cc1C (stereo not given)	6%	9.2µM*	18µM*	4%	59
CN(C)CCOC(=O)CCCCCCCCC(=O)OCCN(C)C	11%	-3%	1%	30%	nt
COc1cccc(C2NC(=S)NC(C)=C2C(=O)c2ccccc2)c1OC (stereo not given)	2.3µM*	10µM*	?	1.5µM*	58
Cc1ccc(NC(=S)N(CCCN2CCOCC2)Cc2ccco2)cc1	-5%	5%	-2%	2%	-20
CCC(CC)c1nnc(NC(=O)C2CSC3(C)CCC(=O)N23)s1 (stereo not given)	10%	-9%	-3%	15%	9
NC(=O)C1=C(c2ccccc2)c2ccccc2C1=O	-21%	5.2µM*	2.9µM*	?	-102*
CC(/C=C/c1ccccc1)=N/NC(=O)c1cccc(Br)c1	-21%	23µM*	?	?	-29
Cc1ccc(NC2=C(NCCO)C(=O)c3ccccc3C2=O)cc1	?	?	13µM*	?	-17
CCOC(=O)C1CCN(C(=O)Nc2ccc3nc(-c4ccco4)c(-c4ccco4)nc3c2)CC1	-3%	18µM*	?	-3%	-11
Cc1ccc(Cl)cc1N1CCN(C(=O)C2CCCN(S(=O)(=O)c3cnc[nH]3)C2)CC1 (stereo not given)	16%	23µM*	15µM*	8%	-3
CCOC(=O)C1=CC[C@@H](c2cccc(C)c2)N(S(=O)(=O)c2ccc(C)cc2)[C@H]1C(=O)OCC	-12%	16µM*	15µM*	-18%	0
CCOc1ccc(Cl)cc1S(=O)(=O)n1cnc2ccccc21	11µM*	4.5µM*	6.3µM*	11µM*	16
Oc1c(C(c2ccccc2F)N2CCOCC2)sc2nc(-c3ccco3)nn12 (stereo not given)	nt	7%	0%	nt	nt
CN1CCC(C(=O)C(=O)O)C1=O (stereo not given)	0%	-2%	?	-4%	-7
Cc1ccc(C(=O)CSc2ncc3c(n2)-c2ccccc2N(Cc2ccc(Cl)cc2)S3(=O)=O)cc1	nt	-5%	-16%	nt	nt
O=C(CSc1nc2ccccc2c(=O)n1-c1ccc(F)cc1F)Nc1ccc(N2CCOCC2)cc1	-2%	21µM*	23µM*	-2%	-6
CC(=O)c1ccc(OCC(=O)c2cc(C)n(-c3ccc4c(c3)OCO4)c2C)cc1	2%	10µM*	23µM*	?	-3
CN(C)S(=O)(=O)c1ccc(Cl)c(NC(=O)CN2C(=O)NC(C)(C3CC3)C2=O)c1 (stereo not given)	0%	-15%	3%	3%	7
O=C(NC1CCCCC1)c1ccc(Cn2cc(Cl)cn2)cc1	7%	-6%	-6%	2%	?
